A selection: hits, their analogues and other compounds. The true share with any hit is near 7.4%.
FLuc counter = firefly luciferase modulation, counter-screen for miR-21 project; purified FLuc, Km substrates, luminescence inhibition; Potency, µM (top dose mostly 57.5 µM), inactives show at the top dose activity change, negative = inhibition, most hits filed as inhibitors; AID 588342; 360,000 tested, 6.9% active; P08659;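 also: plate controls were vehicle for no effect and reference inhibitor for full effect; nearly all actives have a fitted effect of over 55% in size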
Target sequence (P08659 whole entry, looked up): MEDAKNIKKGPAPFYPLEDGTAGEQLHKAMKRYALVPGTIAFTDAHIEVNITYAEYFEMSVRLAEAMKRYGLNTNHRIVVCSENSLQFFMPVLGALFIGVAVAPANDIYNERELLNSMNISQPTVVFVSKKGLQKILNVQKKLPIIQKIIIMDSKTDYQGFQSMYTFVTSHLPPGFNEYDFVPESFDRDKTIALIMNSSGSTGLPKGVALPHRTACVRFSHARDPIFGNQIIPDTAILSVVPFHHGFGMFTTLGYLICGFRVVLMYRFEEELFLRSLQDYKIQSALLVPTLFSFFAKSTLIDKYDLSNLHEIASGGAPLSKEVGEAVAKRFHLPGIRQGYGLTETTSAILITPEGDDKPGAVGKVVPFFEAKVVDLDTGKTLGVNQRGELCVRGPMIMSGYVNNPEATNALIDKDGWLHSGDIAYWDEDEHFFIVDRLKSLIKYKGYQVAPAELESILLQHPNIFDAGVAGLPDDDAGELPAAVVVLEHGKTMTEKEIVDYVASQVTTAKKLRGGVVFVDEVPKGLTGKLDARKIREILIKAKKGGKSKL
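Biochemical qHTS of compounds, final roughly 60 µM downward over six points, against 10 nM purified firefly luciferase using Km concentrations of substrates (10 uM D-luciferin, 10 uM ATP) in Tris acetate pH 7.5 buffer; luminescence output.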
SMN2 splice enh = increases expression of the SMN2 splice variant; HEK293 SMN2-luciferase splicing reporter, luminescence, 30-36 h; Potency, µM (doses to about 46.1 µM), for the others: at the highest dose activity change, positive = activation, actives largely listed as activators; 210,000 tested, 2.8% active; AID 1458; also: % of control where 0% means no effect; nearly all actives have a fitted effect of over 55% in size
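qHTS luciferase splicing reporter: luminescence rises when SMN2 exon 7 is included in transfected HEK293 cells. Compound exposure lasted 30-36 h at 37C, with 4.5 mM final sodium butyrate as control, followed by a ONE-Glo read.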
Rab9 prom act = activators of Rab9 promoter; Huh7 Rab9 promoter-luciferase reporter, luminescence, 24 h; Potency, µM (top dose mostly 9.22 µM), inactives show at the highest dose activation, negative = inhibition, actives largely listed as activators; 320,000 tested, 2.8% active; AID 485297; also: % of control where 0% means no effect; nearly all actives have a fitted effect of over 60% in size
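Measured in stably transfected Huh7 cells bearing a Rab9 promoter–luciferase construct: 24 h compound treatment at 37 °C, followed by luminescence detection.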
ELG1 genotoxic = induces genotoxicity in HEK293T cells with luciferase-tagged ELG1. HEK293T ELG1-luciferase reporter, luminescence, 16 h. Potency, µM (series often up to 46 µM), for inactives: top-dose activity change, positive = activation, most hits filed as activators. 330,000 tested, 1.3% active; also: % of control where 0% means no effect; nearly all actives have a fitted effect of over 60% in size
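Luminescence read-out: rising ELG1-luciferase signal, reflecting elevated ELG1 protein under genetic stress, flags genotoxic compounds. Cells were treated for 16 hr at 37 °C before ONE-Glo detection.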
NPC1 promoter act = activators of NPC1 promoter; Huh7 NPC1 promoter luciferase reporter, 24 h; Potency, µM (highest dose often 9.22 µM), for inactives: at the highest dose activation, hits mostly activators; 320,000 tested, 2.4% active; also: % of control where 0% means no effect; nearly all actives have a fitted effect of over 60% in size
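In 1536-well qHTS, Huh7 cells harboring an NPC1 promoter–luciferase construct received compound for 24 h; activation was quantified by luminescence following luciferase reagent addition.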
Numbers without * were called inactive; ? = inconclusive; . = not tested or not shown. Calls follow the shape of the dose curve; as a rule, active = well fitted curve in the direction sought with a large enough effect; inconclusive = small, poorly fitted or top-dose-only effect, or another doubt; inactive = no such curve, though single readings can be large; an effect the other way counts as inactive or inconclusive. Potency is read from the fitted curve at half-maximal effect.

SMILES | FLuc counter | SMN2 splice enh | Rab9 prom act | ELG1 genotoxic | NPC1 promoter act
COc1ccc(CCNC(=O)C(C)n2c(=O)cc(-c3ccccc3)c3c(C)nn(C)c32)cc1OC (stereo not given) | -2.6% | . | . | . | .
O=C(COC(=O)c1ccccc1)c1ccc(Br)cc1 | 0.536µM* | 8.4% | 3.98µM* | 8.9% | 2.24µM*
CC(C)C(=O)NCCc1c[nH]c2ccccc12 | -6.1% | 1.5% | 0.3% | 1.1% | 6.3%
C/C(=N/N=C1/NC(=O)CC(C(=O)O)S1)c1ccccc1 (stereo not given) | -4.2% | -13.4% | -0.7% | 0.2% | -2.5%
Cc1ccc(-c2nc3cc(NC(=O)c4cc5ccccc5o4)ccc3o2)cc1 | -10.3% | 9.4% | . | . | .
NC(=O)C1CCN(S(=O)(=O)c2cc3c(cc2Cl)NC(=O)CO3)CC1 | -2.0% | . | . | . | .
Cc1cc(C(=O)Cn2nc(C(=O)O)c3ccccc3c2=O)c(C)n1CC(F)(F)F | 3.01µM* | 4.9% | ? | 15.9% | 18.0%
COc1cccc(C(=O)Nc2ccccc2-c2nc3ccccc3s2)c1 | -0.6% | 9.2% | . | . | .
COc1ccc(OCC(=O)NC2CC(=O)N(c3cccc(OC)c3)C2)cc1 (stereo not given) | -5.4% | . | . | . | .
O=c1nc2sc3ccccc3n2c(=O)n1-c1ccc(Cl)cc1 | -5.7% | 20µM* | 2.82µM* | ? | 3.16µM*
COc1ccc(NC(=O)CN2C(=O)NC(C)(c3ccccc3)C2=O)cc1Cl (stereo not given) | 21.3µM* | . | -3.3% | 1.9% | -0.9%
N/C(=N\OC(=O)c1ccc([N+](=O)[O-])cc1Cl)c1ccccn1 | 0.12µM* | . | 0.316µM* | 0.326µM* | ?
Cc1ccc2oc(=O)c3cc(C(=O)N(Cc4ccccc4)C(C)C)sc3c2c1 | 4.6% | -4.0% | . | . | .
Cc1nnc(SCC(=O)Nc2ccc(Br)cc2)[nH]c1=O | ? | 5.2% | . | . | .
Cc1cc(C(=O)CSc2nnnn2C)c(C)n1C1CC1 | ? | 10µM* | 2.82µM* | ? | ?
CCc1nn2c(=O)cc(COC(=O)c3ccco3)nc2s1 | -10.4% | . | . | . | .
COc1ccc(/C=C2\SC(=Nc3ccccc3)NC2=O)cc1 | 7.57µM* | . | 4.4% | 7.4% | -4.9%
COc1cccc2sc3ccc(NCc4ccc5c(c4)OCO5)cc3c(=O)c12 | ? | . | 3.1% | 4.4% | 1.9%
Cc1ccc(-c2cc(-c3n[nH]c(=S)n3C)c3ccccc3n2)cc1 | 10.7µM* | 18.8% | -7.6% | 4.1% | -1.5%
Cc1ccc(-n2c(C)cc(C(=O)COC(=O)C3=NNC(=O)CC3)c2C)cc1 | 16.9µM* | -25.2% | 0.7% | 18.4% | -1.9%
COc1cccc(C2=NN(S(C)(=O)=O)C(c3cccs3)C2)c1 (stereo not given) | ? | . | 2.82µM* | 15.3% | 23.2%
Cc1ccc(-n2nc(-c3ccc(N)cc3)cc2N)cc1 | 19µM* | 11.2µM* | ? | ? | ?
CC(=O)N1N=C(c2ccccc2)CC1c1ccc(F)cc1 (stereo not given) | 2.1% | . | -1.6% | 0.1% | -3.6%
O=c1c2cnn(-c3ccc(F)cc3)c2ncn1Cc1ccccc1Cl | -0.5% | -1.3% | . | . | .
COc1ccccc1N1CCN(C(=O)CSc2n[nH]c(-c3ccccc3Cl)n2)CC1 | -15.7% | . | . | . | .
SMILES | FLuc counter | SMN2 splice enh | Rab9 prom act | ELG1 genotoxic | NPC1 promoter act
C=CCNc1ncnc2c1cnn2-c1ccc(OC)cc1 | 3.38µM* | ? | 0.398µM* | ? | 0.631µM*
Cc1cccc(-c2nc3sc(C)cc3c(=O)o2)c1 | 2.69µM* | . | 12.5% | 12.3% | 23.0%
C=CCn1cccc(C(=O)Nc2cc(OC)ccc2OC)c1=O | -5.4% | -2.6% | 21.3% | 0.0% | 13.9%
N#Cc1ccc(/C=C\c2nccc3c2[nH]c2ccccc23)cc1 | ? | -12.7% | 11.3% | 6.3% | ?
COc1ccc(-c2nnc(SCC(=O)Nc3ccc(C)c(Cl)c3)nc2-c2ccc(OC)c(OC)c2)cc1OC | -3.0% | . | . | . | .
O=C(CCn1cnc2ccccc21)N/N=C/c1ccccc1O | 8.49µM* | -53.0% | -35.4% | ? | 0.7%
C=CCOc1ccc(C2NC(=S)NC3=C2CCc2ccccc23)cc1 (stereo not given) | 6.01µM* | . | -11.0% | 23.8% | 1.3%
CCN(CC)c1ccc(/C=N/Nc2cccc(C)c2)c(O)c1 | ? | ? | 1.4% | 13.9% | 16.2%
COc1cc(C2NC(=S)NC3=C2CCc2ccccc23)cc(OC)c1OC (stereo not given) | -1.8% | 4.6% | -3.6% | 2.8% | -0.6%
COC(=O)c1ccc(/C=N/Nc2nc(C)c(C)s2)cc1 | 1.07µM* | . | 0.447µM* | -6.9% | 0.355µM*
CC(C)(C)NC(=O)c1ccccc1-c1nc(-c2ccccc2Cl)no1 | 12µM* | -8.4% | -3.8% | 6.4% | -1.9%
Cc1cc(C(=O)CSc2nnc(-c3ccco3)o2)c(C)n1-c1ccc2c(c1)OCCO2 | -15.5% | -71.3% | -10.1% | -1.2% | -3.2%
N#C/C(=C(/O)CCl)c1nc(-c2ccccc2)cs1 | ? | . | 17.0% | 14.0% | 2.1%
CCOc1ccc(N/C=C/C(=O)c2ccccc2)c([N+](=O)[O-])c1 | 0.12µM* | 0.562µM* | 0.1µM* | ? | 0.1µM*
CC(/C=C1\SC(=S)N(CCC(=O)Nc2cccc(C(=O)O)c2)C1=O)=C\c1ccccc1 | 23.9µM* | . | -0.5% | 0.4% | -4.4%
CCn1cc(C(=O)N(C)Cc2ccccc2)c(=O)c2cc(S(=O)(=O)N3CCCCC3)ccc21 | -1.1% | -2.2% | . | . | .
O=C(Cc1nc2ccccc2[nH]1)c1ccc([N+](=O)[O-])cc1 | 15.1µM* | . | ? | ? | 3.16µM*
O=C(Nc1cc2c(cc1Cl)OCCCO2)c1ccccc1 | 13.5µM* | 11.2µM* | 2.82µM* | 6.31µM* | ?
CCc1ccccc1NC(=O)CSc1nncn2c1cc1oc(C)cc12 | -13.2% | . | . | . | .
Cc1ccc(-c2onc(C)c2C)cc1S(=O)(=O)NCc1ccc(N(C)C)cc1 | 0.6% | . | . | . | .
CCOC(=O)c1c(NC(=O)CN2CCCCC2)sc2c1CCN(C(=O)OCC)C2 | -1.4% | -39.2% | -18.1% | -6.3% | -7.8%
O=C1C(C=Nc2ccc(F)cc2)=C(O)c2ccccc21 | 0.269µM* | . | 0.794µM* | ? | 0.355µM*
O=C1CSC(=S)N1/N=C/C=C/c1ccccc1 | ? | 1.0% | -0.7% | -2.2% | -0.2%
COc1ccc(C(=O)c2oc3ccccc3c2NC(=O)c2cccc(OC)c2)cc1 | -2.5% | -18.2% | . | . | .
NC(=O)c1sc2nc(-c3cccnc3)ccc2c1N | ? | . | -0.2% | 10.6% | -1.5%
SMILES | FLuc counter | SMN2 splice enh | Rab9 prom act | ELG1 genotoxic | NPC1 promoter act
CC(=O)Nc1ccc(Nc2cc(C)nc3c(-c4ccc(Cl)cc4)cnn23)cc1 | -17.4% | ? | 2.51µM* | 6.2% | 2.24µM*
C/C(=N/OC(=O)c1c(F)cccc1F)c1nccs1 | 4.78µM* | 4.3% | -1.2% | -7.9% | -4.4%
Cc1cc(C)cc(-n2cccc2/C=C2/C(=N)N3C(=NC2=O)SN=C3S(C)(=O)=O)c1 | 13.5µM* | -19.9% | 3.4% | -2.8% | -5.8%
Cc1ccc(-c2cc(C(=O)NCc3cnn(C)c3)c3cc(Br)ccc3n2)cc1 | 1.07µM* | -2.8% | 24.4% | ? | 3.6%
CCc1c(C(=O)OCc2ccccc2)[nH]c(C)c1C | 23.9µM* | . | ? | ? | 28.2%
O=C(Nc1cccnc1)c1cnn2c1NC(=C1CC1)C=C2C(F)F | -0.7% | . | . | . | .
